Test results from PubChem BioAssay AID2576 (National Center for Advancing Translational Sciences (NCATS), 2010).
Results filed as inconclusive are left out. Activity calls are given as the source filed them. Calls follow the shape of the dose curve; as a rule, active = well fitted activation curve with a large enough effect; inconclusive = small, poorly fitted or top-dose-only effect, or effect the other way; inactive = flat fitted curve, though single readings scatter.

target: Pyruvate kinase PKM (Homo sapiens) (UniProt P14618); test: Secondary LDH Assay for Activators of Human Pyruvate Kinase M2 isoform: for Probe SAR; conditions: purified hPK-M2, LDH-coupled NADH fluorescence kinetic; series mostly up to 58.4 µM; activation: at the top concentration
Text: NIH Chemical Genomics Center [NCGC] Matthew G. Vander Heiden, M.D., Ph.D. [Harvard Medical School, 77 Avenue Louis Pasteur, Boston, MA 02115] NCGC Assay Overview: Human pyruvate kinase muscle 2 (hPK-M2)enzyme was supplied as a highly purified (>95% pure) preparation from Harvard Medical School and a secondary assay was used to evaluate compounds. This assay couples the formation of pyruvate from hPK-M2 using lactate dehydrogenase (LDH) and NADH. The depletion of NADH is followed in a fluorescent-based kinetic assay that follows the formation of pyruvate to lactate, as catalyzed LDH (described by Hannaert et al., 2002)1 Pyruvate kinase substrates, PEP and ADP, were present in the assay at 0.1 mM and 4 mM respectively. In this kinetic assay initial rates were determined by following the fluorescence of NADH depletion.
NCGC Assay Protocol Summary: Three uL of substrate mix (final concentration, 50 mM Tris-Cl pH 8.0, 200 mM KCl, 15 mM MgCl2, 0.1 mM PEP, 4.0 mM ADP, and 0.2 mM NADH) was dispensed into black-solid 1536 well plates. 23 nL of compounds were delivered by a pin tool and 1 uL of enzyme mix (final concentrations, 10 nM hPK-M2 and 1 uM of LDH) was added. Plates were immediately placed in ViewLux (Perkin Elmer) and NADH fluorescence was determined at 30 second exposure intervals for between 3 and 6 minutes. Data were normalized to the uninhibited and EC100 activation using known activators such as fructose-bis-phosphate.

Pyruvate kinase PKM (Homo sapiens), sequence (P14618 whole entry, looked up, canonical isoform): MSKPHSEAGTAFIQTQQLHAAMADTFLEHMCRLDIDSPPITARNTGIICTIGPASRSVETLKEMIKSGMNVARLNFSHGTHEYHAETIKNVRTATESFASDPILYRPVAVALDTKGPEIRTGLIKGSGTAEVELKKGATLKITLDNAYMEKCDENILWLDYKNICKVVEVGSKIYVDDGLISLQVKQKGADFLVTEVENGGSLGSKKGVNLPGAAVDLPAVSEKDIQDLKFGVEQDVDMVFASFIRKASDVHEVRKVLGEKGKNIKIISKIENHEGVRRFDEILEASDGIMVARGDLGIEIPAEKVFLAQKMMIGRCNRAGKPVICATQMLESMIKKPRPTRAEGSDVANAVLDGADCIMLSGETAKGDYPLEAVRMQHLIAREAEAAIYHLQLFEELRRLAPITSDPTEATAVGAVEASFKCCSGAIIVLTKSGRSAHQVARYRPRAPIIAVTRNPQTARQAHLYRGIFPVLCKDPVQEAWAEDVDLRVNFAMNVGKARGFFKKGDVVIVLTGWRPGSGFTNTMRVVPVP

activation, inactive:
Cc1cccc(OC2=NS(=O)(=O)c3ccccc32)c1 2.22%
COc1cc(N2C(=O)c3ccccc3C2=O)c2ncccc2c1 4.6%
O=C1CCc2cc(S(=O)(=O)Nc3ccc(-c4ccccc4)cc3)ccc2N1 6.56%
O=C1c2ccccc2C(=O)N1c1ccc(Cl)cc1 16.4%
Cc1ccc(NC(=O)c2ccc3c(c2)CCC(=O)N3)cc1C -2.96%
CC(=O)N1c2ccc(S(=O)(=O)Nc3ccc(C)c(C)c3)cc2CC1C (stereo not given) 18.2%
O=C1c2ccccc2C(=O)N1c1ccncc1 11.9%
O=C1c2ccccc2C(=O)N1c1cccc2ncccc12 3.02%
Cc1ccc(NS(=O)(=O)c2ccc(Cl)cc2)cc1C 20%
Cc1ccc(NS(=O)(=O)c2ccc3c(c2)CCCC(=O)N3)cc1C 25.4%
O=C1NS(=O)(=O)c2ccccc21 -4.58%
Cc1ccc(-c2nc3ccc(Cl)cn3c2Nc2ccccc2)o1 -2.32%
Cc1ccc(NS(=O)(=O)c2ccc3c(c2)oc(=O)n3C)cc1C 23.2%
O=S1(=O)N=C(Oc2ccccc2)c2ccccc21 2.56% [at 82.8 µM]
O=C1c2ccccc2C(=O)N1C1CCCCC1 3.59%
COc1ccccc1OC1=NS(=O)(=O)c2ccccc21 -4.13%
Cc1ccc(C)c(OC2=NS(=O)(=O)c3ccccc32)c1 -5.9%
O=C1c2ccccc2C(=O)N1c1ncccc1O 2.37%
O=C1CCc2cc(S(=O)(=O)Nc3ccccc3Cl)ccc2N1 16.6%
O=C1c2ccccc2C(=O)N1c1nccs1 9.77%
O=C1c2ccccc2C(=O)N1c1cccc(=O)[nH]1 3.56%
CC(=O)N1CCCc2cc(S(=O)(=O)Nc3ccc(C)c(C)c3)ccc21 12.3%
Cc1ccc(N[S+](=O)([O-])c2cc3c(cc2CCc2ccccc2)NC(=O)CO3)cc1C 12.6%
Cc1ccc2nc(-c3ccc(C)o3)c(NC3CCCC3)n2c1 -15.3%
Cc1ccc(NS(=O)(=O)c2cc3c(cc2-c2ccsc2)NC(=O)CO3)cc1C 16.6%
Cc1ccc(OC2=NS(=O)(=O)c3ccccc32)cc1 -2.38%
Cc1cc(N2C(=O)c3ccccc3C2=O)no1 -1.03%
Cc1ccc(NS(=O)(=O)c2ccc(N3CCCC3=O)cc2)cc1C 14.4%
Cc1ccc2nc(-c3cccs3)c(Nc3ccccc3)n2c1 -15.2%
COc1cccc(N2C(=O)c3ccccc3C2=O)n1 5.33%
Cc1ccccc1Nc1c(-c2ccc(Cl)s2)nc2ccccn12 0.026%
Cc1ccc(NS(=O)(=O)c2ccc3c(c2)CCN(C(=O)C(F)(F)F)C3)cc1C 16.1%

Potency, active:
Cc1cccc(NS(=O)(=O)c2ccc3c(c2)CCC(=O)N3)c1 1.83 µM
Cc1ccc(NS(=O)(=O)c2cc3c(cc2N(C)C)NC(=O)CC3)cc1C 1.03 µM
CSc1cc2c(s1)c1cnn(Cc3cccc(O)c3)c(=O)c1n2C 0.206 µM
Cc1cc2c(s1)c1cnn(Cc3cc(F)c(F)cc3F)c(=O)c1n2C 0.398 µM
CSc1cc2c(s1)c1cnn(Cc3cccc(N)c3)c(=O)c1n2C 0.058 µM
COc1cccc(Cn2ncc3c4sc(SC)cc4n(C)c3c2=O)c1 0.206 µM
Cc1cc2c(s1)c1cnn(Cc3c(Cl)ccc(C)c3F)c(=O)c1n2C 0.562 µM
Cc1ccc(NS(=O)(=O)c2cc3c(cc2N(C)C)CCC(=O)N3)cc1C 1.46 µM
